# Results as given in the supplement of paper PMC7724964.
# T1: IRS1 157-267 IRS (domain begin residue: 157, domain end residue: 267), P35568
# T1 chain: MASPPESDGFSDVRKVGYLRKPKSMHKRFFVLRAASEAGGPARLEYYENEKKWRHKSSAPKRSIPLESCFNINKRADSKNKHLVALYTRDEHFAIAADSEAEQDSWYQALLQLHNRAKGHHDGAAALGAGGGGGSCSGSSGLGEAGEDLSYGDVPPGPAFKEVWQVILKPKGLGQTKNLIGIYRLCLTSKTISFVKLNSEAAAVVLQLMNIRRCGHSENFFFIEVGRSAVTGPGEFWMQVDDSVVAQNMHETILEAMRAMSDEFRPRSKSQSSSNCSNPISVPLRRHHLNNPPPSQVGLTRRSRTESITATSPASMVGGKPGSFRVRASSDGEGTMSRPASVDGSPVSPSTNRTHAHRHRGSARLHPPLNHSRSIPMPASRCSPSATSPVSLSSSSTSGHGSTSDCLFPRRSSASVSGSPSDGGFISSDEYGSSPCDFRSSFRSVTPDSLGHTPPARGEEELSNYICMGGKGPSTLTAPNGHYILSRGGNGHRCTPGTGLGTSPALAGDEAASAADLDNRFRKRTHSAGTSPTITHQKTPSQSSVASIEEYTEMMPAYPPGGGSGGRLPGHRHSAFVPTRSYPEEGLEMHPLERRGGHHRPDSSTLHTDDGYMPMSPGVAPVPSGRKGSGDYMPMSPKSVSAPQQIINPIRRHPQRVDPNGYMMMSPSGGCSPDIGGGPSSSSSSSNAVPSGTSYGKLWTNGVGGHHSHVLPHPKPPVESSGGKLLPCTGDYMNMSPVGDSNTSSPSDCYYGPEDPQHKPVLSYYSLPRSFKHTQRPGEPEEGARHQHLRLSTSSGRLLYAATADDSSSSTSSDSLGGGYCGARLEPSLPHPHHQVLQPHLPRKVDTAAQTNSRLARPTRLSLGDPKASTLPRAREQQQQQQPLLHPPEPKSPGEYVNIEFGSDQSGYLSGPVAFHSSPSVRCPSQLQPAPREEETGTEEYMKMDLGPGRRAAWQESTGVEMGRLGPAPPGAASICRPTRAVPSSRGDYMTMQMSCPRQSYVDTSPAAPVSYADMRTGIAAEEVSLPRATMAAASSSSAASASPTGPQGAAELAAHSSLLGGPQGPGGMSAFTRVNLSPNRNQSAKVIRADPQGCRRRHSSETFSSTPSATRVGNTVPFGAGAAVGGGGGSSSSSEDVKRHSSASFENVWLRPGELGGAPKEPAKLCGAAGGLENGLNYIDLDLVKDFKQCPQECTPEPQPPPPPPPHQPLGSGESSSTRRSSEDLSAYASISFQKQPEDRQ
# T2: LBR 1-67 LBR_tudor (domain begin residue: 1, domain end residue: 67), Q14739
# T2 chain: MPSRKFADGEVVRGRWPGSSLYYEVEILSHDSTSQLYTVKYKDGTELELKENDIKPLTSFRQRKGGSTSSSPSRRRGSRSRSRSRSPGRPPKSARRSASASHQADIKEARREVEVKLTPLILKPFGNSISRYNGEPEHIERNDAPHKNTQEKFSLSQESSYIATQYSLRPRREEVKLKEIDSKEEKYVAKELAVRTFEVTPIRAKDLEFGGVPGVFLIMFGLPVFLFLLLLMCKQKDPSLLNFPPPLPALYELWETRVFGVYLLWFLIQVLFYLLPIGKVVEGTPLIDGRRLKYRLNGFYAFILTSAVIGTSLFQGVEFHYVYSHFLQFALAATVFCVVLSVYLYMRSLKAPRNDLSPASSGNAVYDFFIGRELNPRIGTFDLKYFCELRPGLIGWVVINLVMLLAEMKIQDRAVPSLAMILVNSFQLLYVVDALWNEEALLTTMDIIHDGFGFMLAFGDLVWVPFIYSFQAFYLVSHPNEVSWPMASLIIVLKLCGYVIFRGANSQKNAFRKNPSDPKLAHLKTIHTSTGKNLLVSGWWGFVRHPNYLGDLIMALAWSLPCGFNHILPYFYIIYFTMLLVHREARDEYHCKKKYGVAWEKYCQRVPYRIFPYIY
# T3: KAT8 2-458 Tudor-knot+MOZ_SAS (domain begin residue: 2, domain end residue: 458), Q9H7Z6
# T3 chain: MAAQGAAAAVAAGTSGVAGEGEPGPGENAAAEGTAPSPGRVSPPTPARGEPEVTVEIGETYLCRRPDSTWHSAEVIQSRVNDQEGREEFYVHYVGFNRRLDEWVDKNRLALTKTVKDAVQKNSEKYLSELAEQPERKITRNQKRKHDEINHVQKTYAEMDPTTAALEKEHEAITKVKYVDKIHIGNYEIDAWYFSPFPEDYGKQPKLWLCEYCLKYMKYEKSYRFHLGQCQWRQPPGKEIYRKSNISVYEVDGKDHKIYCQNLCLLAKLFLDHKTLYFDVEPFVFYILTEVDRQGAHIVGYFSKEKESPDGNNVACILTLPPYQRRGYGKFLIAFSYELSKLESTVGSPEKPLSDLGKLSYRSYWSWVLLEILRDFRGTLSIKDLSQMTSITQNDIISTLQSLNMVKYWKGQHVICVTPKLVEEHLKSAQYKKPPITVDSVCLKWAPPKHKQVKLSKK
# T4: TDRD1 261-449 TUDOR (domain begin residue: 261, domain end residue: 449), Q9BXT4
# T4 chain: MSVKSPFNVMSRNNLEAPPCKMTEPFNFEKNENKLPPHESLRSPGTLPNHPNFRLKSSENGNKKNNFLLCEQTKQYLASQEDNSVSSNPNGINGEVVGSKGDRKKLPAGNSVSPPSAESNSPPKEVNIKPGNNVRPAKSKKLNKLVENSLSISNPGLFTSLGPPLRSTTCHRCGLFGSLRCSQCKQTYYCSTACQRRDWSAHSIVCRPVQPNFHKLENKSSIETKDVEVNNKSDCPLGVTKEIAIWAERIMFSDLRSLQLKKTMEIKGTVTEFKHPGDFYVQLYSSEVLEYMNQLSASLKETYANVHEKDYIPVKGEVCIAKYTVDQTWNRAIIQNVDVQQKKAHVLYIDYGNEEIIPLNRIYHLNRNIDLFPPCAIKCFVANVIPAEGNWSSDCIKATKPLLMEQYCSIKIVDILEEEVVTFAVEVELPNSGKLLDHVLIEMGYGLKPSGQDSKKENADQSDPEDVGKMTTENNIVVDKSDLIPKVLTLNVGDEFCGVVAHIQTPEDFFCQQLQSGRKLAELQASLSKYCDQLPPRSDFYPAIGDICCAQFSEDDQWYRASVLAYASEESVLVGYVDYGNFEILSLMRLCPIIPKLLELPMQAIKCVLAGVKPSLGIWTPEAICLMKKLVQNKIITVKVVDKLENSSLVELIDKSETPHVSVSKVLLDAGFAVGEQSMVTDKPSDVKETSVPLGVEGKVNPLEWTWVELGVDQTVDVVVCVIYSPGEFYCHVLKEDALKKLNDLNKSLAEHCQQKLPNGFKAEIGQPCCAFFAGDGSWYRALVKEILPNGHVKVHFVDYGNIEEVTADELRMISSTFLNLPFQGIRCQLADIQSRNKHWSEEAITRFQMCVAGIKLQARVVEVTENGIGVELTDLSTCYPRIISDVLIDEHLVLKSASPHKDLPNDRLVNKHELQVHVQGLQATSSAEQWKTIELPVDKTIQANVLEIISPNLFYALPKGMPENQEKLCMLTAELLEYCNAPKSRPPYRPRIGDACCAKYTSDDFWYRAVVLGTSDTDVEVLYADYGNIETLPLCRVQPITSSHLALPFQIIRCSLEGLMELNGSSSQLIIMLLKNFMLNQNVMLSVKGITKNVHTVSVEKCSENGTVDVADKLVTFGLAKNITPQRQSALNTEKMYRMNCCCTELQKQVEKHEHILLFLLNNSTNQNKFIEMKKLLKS
# T5: RARA 175-421 Hormone_recep (domain begin residue: 175, domain end residue: 421), P10276
# T5 chain: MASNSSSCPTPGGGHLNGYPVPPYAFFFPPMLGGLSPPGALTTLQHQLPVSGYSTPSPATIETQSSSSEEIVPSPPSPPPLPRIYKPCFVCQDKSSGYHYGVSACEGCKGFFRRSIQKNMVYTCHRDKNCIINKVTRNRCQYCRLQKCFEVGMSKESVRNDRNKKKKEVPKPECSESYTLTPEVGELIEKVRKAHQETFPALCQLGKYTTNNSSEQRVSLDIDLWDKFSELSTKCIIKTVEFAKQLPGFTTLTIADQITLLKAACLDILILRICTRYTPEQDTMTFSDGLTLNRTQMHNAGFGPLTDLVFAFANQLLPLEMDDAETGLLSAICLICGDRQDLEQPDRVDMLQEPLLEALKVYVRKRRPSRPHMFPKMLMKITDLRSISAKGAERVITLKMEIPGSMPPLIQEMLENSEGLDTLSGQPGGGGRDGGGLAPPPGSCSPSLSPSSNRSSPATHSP
# B1: unnamed (peptide)
# chain: SIKGIYIDDVLRLIDQ
# B2: unnamed (peptide)
# chain: YMEMVWDTIQIQPPQD
# B3: unnamed (peptide)
# chain: TFSMHRDEFQMLLNMM
# B4: unnamed (peptide)
# chain: YFTMDHDAWHYFQLYA
# B5: unnamed (peptide)
# chain: SDMNWWEEWDFFLARE
# B6: unnamed (peptide)
# chain: IYLDQWFEEISTYVPA
# B7: unnamed (peptide)
# chain: SGEWFKLPSFDEPRKG
# B8: unnamed (peptide)
# chain: DWEWYQYFNAPQPVKG
# B9: unnamed (peptide)
# chain: VEVDYFNSMYEAMSFM
# B10: unnamed (peptide)
# chain: VKTPVEDWKYLTFYYI
# B11: unnamed (peptide)
# chain: VFTFTMSWDAWEYILY
# B12: unnamed (peptide)
# chain: YDFGPFMGVGAPSFQF
# B13: unnamed (peptide)
# chain: SWWMLQGPKQMNEIHA
# B14: unnamed (peptide)
# chain: YGWETIWDTFPVDMPA
# B15: unnamed (peptide)
# chain: GYENWIPEGYRWQDWK
# B16: unnamed (peptide)
# chain: DLQQWIIDFYIHSMET
# B17: unnamed (peptide)
# chain: PYDNYRVVQIPWLFSD
# B18: unnamed (peptide)
# chain: WAEELYHSTQWLGVTE
# B19: unnamed (peptide)
# chain: WQMWTPLGDLDQIYTF
# B20: unnamed (peptide)
# chain: ETWADYFNVPISWIHE
# B21: unnamed (peptide)
# chain: DDVTWMWPPGGYFVNM
# B22: unnamed (peptide)
# chain: TYYLDPFAWEYLQAEY
# B23: unnamed (peptide)
# chain: SPNVVEYPDWFMWAIE
# B24: unnamed (peptide)
# chain: YIDHMYDVVMYEEIEW
# B25: unnamed (peptide)
# chain: PSEWENYMSVGDIFIF
# B26: unnamed (peptide)
# chain: STEFFYDWGYWEQMIE
# B27: unnamed (peptide)
# chain: LDWMSMFDDYSSLFSV
# B28: unnamed (peptide)
# chain: FHGIWVQDELRVWMMD
# Target: KMT2C 995-1055 PHD (domain begin residue: 995, domain end residue: 1055)
# Assay: phage ELISA signal ratio (GST-PRM binding over GST background); higher = stronger binding of peptide-phage to the PRM
# Method in brief: (§1)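 Five rounds of selection were carried out against human peptide recognition domains fused to the C-terminus of glutathione S-transferase (GST) and expressed in 96-well plates. The M13 phage library presented randomized hexadecapeptides, cysteine-free and glycine-flanked, on the gene-8 major coat protein. For each value, the phage ELISA signal on the GST-domain fusion was divided by the signal on GST alone.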
row,Binder,phage ELISA signal ratio
1,B1,6.63
2,B10,6.07

# Target: KDM6A 1-520 TPR_8 (domain begin residue: 1, domain end residue: 520), O15550
# Sequence (O15550 whole entry): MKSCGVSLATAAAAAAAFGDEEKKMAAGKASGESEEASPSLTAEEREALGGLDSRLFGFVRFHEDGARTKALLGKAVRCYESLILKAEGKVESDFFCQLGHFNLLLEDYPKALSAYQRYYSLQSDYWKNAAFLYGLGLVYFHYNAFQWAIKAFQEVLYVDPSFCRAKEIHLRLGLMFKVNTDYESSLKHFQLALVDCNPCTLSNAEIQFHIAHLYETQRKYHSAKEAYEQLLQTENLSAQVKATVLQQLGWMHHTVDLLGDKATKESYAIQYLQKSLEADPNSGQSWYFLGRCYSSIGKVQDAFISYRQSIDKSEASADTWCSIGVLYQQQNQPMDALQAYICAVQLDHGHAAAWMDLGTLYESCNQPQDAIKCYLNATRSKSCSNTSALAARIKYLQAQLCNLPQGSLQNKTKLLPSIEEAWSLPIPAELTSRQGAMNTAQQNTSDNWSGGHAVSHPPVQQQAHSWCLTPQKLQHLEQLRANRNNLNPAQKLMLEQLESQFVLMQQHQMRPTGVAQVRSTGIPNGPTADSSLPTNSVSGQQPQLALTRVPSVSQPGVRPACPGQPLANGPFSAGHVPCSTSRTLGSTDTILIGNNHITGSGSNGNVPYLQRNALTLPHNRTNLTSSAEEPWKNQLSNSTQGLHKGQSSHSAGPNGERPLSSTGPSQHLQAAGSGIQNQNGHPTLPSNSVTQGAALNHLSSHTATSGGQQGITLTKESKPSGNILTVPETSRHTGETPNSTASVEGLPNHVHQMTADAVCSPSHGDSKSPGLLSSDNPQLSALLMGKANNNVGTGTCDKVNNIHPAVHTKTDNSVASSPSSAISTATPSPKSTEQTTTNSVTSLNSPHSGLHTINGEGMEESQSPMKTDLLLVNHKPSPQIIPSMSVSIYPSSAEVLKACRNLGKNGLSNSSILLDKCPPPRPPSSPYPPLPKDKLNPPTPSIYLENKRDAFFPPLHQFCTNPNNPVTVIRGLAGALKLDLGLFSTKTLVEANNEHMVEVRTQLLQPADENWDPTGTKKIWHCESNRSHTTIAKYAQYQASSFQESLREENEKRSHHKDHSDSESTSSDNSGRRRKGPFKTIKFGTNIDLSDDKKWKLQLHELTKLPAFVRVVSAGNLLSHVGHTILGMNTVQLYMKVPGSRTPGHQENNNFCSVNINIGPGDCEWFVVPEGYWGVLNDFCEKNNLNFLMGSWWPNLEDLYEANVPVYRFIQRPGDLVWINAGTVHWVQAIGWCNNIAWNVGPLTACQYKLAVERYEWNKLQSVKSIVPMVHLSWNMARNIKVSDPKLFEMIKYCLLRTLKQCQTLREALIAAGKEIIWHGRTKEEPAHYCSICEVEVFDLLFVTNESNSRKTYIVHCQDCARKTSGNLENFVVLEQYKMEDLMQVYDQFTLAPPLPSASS
# Assay: as above
# Method in brief: as §1
row,Binder,phage ELISA signal ratio
1,B2,6.38
2,B6,8.33
3,B9,4.78
4,B18,5.83
5,B23,7.87

# Target: HSPA9 438-651 HSP70 (domain begin residue: 438, domain end residue: 651), P38646
# Sequence (P38646 whole entry): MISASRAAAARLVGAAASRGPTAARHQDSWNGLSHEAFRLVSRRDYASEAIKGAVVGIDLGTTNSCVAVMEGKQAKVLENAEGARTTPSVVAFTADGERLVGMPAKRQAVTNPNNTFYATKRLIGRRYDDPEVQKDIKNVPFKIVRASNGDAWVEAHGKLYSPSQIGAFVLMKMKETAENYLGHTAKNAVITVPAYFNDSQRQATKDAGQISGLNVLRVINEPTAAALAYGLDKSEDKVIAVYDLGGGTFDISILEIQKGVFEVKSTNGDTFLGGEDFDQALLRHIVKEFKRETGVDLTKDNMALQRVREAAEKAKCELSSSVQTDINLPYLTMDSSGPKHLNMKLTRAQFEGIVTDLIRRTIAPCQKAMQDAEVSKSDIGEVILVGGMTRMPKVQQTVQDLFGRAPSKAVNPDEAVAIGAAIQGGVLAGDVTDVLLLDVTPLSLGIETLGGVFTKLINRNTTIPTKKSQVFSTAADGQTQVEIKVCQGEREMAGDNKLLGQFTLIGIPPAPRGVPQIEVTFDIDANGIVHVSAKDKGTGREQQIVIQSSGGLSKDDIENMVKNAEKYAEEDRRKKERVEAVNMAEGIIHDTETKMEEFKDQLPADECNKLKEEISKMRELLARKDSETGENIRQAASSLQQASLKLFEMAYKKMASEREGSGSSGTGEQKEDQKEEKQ
# Assay: as above
# Method in brief: as §1
row,Binder,phage ELISA signal ratio
1,B3,23.3
2,B4,20.2
3,B11,18.4
4,B16,20.6
5,B22,20.2
6,B26,19.8

# Target: T1, IRS1 157-267 IRS (domain begin residue: …
# Assay: as above
# Method in brief: as §1
row,Binder,phage ELISA signal ratio
1,B5,15
2,B15,18

# Target: MAD2L1 2-205 HORMA (domain begin residue: 2, domain end residue: 205), Q13257
# Sequence (Q13257 whole entry): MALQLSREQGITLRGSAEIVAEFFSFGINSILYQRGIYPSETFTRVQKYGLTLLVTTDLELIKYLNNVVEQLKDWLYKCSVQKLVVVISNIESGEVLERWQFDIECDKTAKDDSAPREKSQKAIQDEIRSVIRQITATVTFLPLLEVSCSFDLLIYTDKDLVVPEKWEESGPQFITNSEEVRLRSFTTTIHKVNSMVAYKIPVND
# Assay: as above
# Method in brief: as §1
row,Binder,phage ELISA signal ratio
1,B7,6.3
2,B13,8.75

# Target: KARS 71-214 tRNA_anti-codon (domain begin residue: 71, domain end residue: 214), Q15046
# Sequence (Q15046 whole entry, looked up, tested part not stated): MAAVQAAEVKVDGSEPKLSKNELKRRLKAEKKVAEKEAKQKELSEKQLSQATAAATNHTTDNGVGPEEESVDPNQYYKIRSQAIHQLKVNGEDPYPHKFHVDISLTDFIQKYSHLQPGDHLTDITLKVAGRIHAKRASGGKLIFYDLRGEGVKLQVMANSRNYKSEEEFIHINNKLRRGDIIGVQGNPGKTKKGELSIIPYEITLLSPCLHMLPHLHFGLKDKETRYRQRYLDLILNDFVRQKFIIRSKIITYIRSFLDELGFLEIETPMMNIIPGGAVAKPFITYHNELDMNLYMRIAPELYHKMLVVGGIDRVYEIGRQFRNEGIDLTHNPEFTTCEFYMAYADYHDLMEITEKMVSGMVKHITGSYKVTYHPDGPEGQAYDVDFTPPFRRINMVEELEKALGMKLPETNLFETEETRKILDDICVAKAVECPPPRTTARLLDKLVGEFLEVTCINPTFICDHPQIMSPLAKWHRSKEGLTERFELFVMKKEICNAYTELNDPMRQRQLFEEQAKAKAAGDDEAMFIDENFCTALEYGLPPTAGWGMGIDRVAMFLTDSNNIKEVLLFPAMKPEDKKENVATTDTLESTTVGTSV
# Assay: as above
# Method in brief: as §1
row,Binder,phage ELISA signal ratio
1,B8,25.1
2,B20,18.1

# Target: KPNB1 1-876 IBN_N+Arm (domain begin residue: 1, domain end residue: 876), Q14974
# Sequence (Q14974 whole entry): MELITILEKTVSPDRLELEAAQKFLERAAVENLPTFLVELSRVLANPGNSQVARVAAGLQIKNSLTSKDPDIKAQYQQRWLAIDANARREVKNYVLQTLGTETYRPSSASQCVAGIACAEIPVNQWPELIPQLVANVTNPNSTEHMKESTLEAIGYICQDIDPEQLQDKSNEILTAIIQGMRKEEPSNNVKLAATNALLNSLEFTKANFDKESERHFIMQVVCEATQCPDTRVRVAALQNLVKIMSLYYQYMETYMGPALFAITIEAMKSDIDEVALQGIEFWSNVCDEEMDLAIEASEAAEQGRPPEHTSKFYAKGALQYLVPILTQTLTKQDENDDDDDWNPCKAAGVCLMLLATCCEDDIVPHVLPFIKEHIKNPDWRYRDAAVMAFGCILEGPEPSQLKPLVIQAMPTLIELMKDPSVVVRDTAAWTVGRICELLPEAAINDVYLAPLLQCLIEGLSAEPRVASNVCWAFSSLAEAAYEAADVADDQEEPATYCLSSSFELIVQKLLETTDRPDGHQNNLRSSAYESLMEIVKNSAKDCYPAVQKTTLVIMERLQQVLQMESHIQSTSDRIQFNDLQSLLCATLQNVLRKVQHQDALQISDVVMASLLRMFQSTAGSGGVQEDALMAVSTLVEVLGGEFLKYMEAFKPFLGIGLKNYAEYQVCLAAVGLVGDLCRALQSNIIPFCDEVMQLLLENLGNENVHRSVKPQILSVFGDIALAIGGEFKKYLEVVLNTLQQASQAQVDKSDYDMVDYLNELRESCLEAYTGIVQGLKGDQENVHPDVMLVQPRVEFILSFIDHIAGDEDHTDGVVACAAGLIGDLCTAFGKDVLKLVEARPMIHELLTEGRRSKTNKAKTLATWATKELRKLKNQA
# Assay: as above
# Method in brief: as §1
row,Binder,phage ELISA signal ratio
1,B12,9.88
2,B19,16.1
3,B25,16.9
4,B27,16.8

# Target: T2, LBR 1-67 LBR_tudor (domain begin …
# Assay: as above
# Method in brief: as §1
row,Binder,phage ELISA signal ratio
1,B14,3.69
2,B17,3.18
3,B21,4.54
4,B28,8.63

# Target: T3, KAT8 2-458 Tudor-knot+MOZ_SAS (domain …
# Assay: as above
# Method in brief: as §1
row,Binder,phage ELISA signal ratio
1,B24,3.94

# Target: T4, TDRD1 261-449 TUDOR (domain begin …
# Assay: as above
# Method in brief: as §1
row,Binder,phage ELISA signal ratio
1,B24,8.98

# Target: T5, RARA 175-421 Hormone_recep (domain …
# Assay: as above
# Method in brief: as §1
row,Binder,phage ELISA signal ratio
1,B26,9.16
